# Measurements from PubChem BioAssay (NCATS).
# Where “and” joins values, the source holds several entries; their conditions need not be identical. Identical values can stand only once. Inconclusive results are not listed. Where a call stands in place of a potency, no number is given. Calls of active or inactive are those of the source. Unless noted, the call rests on the fitted dose curve; in most records, active means well fitted curve in the direction sought with a large enough effect; inconclusive means small, poorly fitted or top-dose-only effect, or another doubt; inactive means no such curve, though single readings can be large; an effect the other way counts as inactive or inconclusive.
# What was measured:
# [1] = molecular target: Retinoic acid receptor RXR-alpha (Homo sapiens) (UniProt P19793); assay: qHTS assay for small molecule agonists of retinoid X receptor alpha signaling (AID 588544; calls by dose curve)
# Sequence of Retinoic acid receptor RXR-alpha (Homo sapiens) (P19793 whole entry, looked up): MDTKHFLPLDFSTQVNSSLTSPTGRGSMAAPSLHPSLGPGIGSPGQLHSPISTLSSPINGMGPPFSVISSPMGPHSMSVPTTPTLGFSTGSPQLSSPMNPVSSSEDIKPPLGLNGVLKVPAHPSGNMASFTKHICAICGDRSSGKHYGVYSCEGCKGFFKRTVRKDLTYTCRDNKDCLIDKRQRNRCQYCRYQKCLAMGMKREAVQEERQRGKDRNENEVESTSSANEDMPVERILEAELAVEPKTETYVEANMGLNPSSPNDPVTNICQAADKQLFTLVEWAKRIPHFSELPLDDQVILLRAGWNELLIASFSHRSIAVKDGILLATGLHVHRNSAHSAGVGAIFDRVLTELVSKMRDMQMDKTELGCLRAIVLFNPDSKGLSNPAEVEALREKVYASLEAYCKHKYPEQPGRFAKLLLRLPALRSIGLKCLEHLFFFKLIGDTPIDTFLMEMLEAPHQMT
# [2] = qHTS assay for small molecule antagonists of retinoid X receptor alpha signaling (AID 588546; active means well fitted inhibition curve with a large enough effect in the signal ratio, with a control signal flat, not every such curve was filed as active; the % refers to the signal ratio;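 further: cells stimulated with 9-cis-retinoic acid as agonist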); settings: HEK293T RXRa-UAS-bla, beta-lactamase ratio, antagonist mode; measured here: W530 green channel, cytotoxicity proxy
# Summary of the method: (§1)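 Beta-lactamase reporter inhibition, read as CCF4 fluorescence ratio (ex 405, em 460/530 nm) after 2 h at RT. HEK293T UAS-bla cells, 2500/well, were stimulated with 9-cis-RA at 500 or 100 nM final alongside test compound for 18 h at 37 C.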
# [3] = molecular target: Retinoic acid receptor RXR-alpha (Homo sapiens) (UniProt P19793); assay: as above; settings: HEK293T RXRa-UAS-bla, beta-lactamase ratio, antagonist mode
# Summary of the method: as §1
# [4] = molecular target: Thyroid hormone receptor beta (Homo sapiens) (UniProt P10828); assay: qHTS assay for small molecule antagonists of thyroid hormone receptor beta signaling (AID 588547; active means well fitted inhibition curve with a large enough effect in the signal ratio, with a control signal flat, not every such curve was filed as active; the % refers to the signal ratio;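 further: cells stimulated with 0.4 nM T3 agonist during compound exposure; series mostly up to about 77 µM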); settings: TR-UAS-bla HEK293, beta-lactamase ratio, antagonist mode, 18 h
# Sequence of Thyroid hormone receptor beta (Homo sapiens) (P10828 whole entry, looked up): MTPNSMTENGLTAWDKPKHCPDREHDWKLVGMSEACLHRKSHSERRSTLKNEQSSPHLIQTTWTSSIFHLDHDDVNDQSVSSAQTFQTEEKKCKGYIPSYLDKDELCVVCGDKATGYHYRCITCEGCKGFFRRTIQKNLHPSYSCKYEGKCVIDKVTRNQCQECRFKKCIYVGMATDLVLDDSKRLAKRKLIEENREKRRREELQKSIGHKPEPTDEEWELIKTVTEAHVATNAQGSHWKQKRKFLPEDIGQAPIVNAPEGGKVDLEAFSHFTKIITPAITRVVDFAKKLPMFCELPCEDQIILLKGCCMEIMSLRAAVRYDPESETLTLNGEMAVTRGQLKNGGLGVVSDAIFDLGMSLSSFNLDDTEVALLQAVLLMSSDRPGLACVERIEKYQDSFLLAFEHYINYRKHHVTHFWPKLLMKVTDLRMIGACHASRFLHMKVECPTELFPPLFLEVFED
# Summary of the method: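 TR-UAS-bla GripTite HEK293 cells in 2% charcoal/dextran FBS medium; compounds 0.59 nM to 92 uM with T3 at 0.4nM final, 18 h at 37 C. Beta-lactamase read by CCF4 fluorescence (460/530 nm); Hill fits gave IC50 and efficacy.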
# [5] = molecular target: Voltage-gated inwardly rectifying potassium channel KCNH2 (Homo sapiens) (UniProt Q12809); assay: qHTS Assay for Small Molecule Inhibitors of the Human hERG Channel Activity (AID 588834);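 further: top concentration of the series differs between compounds; lower thallium flux fluorescence means stronger hERG block; nearly all actives have a fitted effect of over 50% in size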
# Sequence of Voltage-gated inwardly rectifying potassium channel KCNH2 (Homo sapiens) (Q12809 whole entry, looked up): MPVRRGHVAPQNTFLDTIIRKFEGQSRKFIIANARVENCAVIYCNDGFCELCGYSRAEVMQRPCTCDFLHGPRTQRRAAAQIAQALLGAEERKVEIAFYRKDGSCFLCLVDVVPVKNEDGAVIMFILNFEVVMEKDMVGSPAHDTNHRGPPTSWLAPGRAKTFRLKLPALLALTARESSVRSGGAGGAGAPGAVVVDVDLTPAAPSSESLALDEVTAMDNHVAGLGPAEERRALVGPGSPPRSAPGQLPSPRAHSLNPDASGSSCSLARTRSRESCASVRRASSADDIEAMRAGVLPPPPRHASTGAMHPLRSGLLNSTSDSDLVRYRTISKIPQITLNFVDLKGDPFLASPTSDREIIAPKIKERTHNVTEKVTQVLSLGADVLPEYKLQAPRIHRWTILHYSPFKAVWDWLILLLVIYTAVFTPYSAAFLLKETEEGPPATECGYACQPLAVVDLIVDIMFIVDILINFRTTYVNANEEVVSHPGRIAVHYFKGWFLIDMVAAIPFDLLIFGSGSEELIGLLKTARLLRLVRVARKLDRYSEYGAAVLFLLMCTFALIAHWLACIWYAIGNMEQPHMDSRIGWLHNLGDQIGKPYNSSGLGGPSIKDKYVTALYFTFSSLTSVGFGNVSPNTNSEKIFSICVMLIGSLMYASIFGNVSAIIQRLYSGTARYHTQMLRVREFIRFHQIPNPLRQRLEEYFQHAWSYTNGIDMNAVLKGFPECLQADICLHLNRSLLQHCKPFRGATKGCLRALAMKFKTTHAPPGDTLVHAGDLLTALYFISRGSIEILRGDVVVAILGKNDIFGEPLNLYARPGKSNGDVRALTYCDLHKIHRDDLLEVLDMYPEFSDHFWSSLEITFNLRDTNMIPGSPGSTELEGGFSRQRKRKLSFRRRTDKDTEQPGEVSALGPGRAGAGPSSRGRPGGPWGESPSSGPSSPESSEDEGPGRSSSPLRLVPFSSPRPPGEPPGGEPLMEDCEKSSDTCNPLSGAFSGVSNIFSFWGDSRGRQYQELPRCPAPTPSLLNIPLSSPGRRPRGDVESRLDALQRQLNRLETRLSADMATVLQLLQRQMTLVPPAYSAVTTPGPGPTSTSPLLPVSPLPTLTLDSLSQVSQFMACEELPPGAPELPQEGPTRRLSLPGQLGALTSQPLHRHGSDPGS
# Summary of the method: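 Thallium-flux (FluxOR) read-out on FDSS: fluorescence read 10 s before and 2 min after stimulation buffer. hERG-BacMam-transduced U2OS cells, compound exposure about 10 min. AC50 by standard Hill equation.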
# [6] = molecular target: Luciferin 4-monooxygenase (Photinus pyralis) (UniProt P08659); assay: Biochemical firefly luciferase enzyme assay for NPC (AID 624030);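 further: purified P. pyralis luciferase at 10 nM with luciferin and ATP substrate; series mostly up to about 59 µM; nearly all actives have a fitted effect of over 70% in size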
# Sequence of Luciferin 4-monooxygenase (Photinus pyralis) (P08659 whole entry, looked up): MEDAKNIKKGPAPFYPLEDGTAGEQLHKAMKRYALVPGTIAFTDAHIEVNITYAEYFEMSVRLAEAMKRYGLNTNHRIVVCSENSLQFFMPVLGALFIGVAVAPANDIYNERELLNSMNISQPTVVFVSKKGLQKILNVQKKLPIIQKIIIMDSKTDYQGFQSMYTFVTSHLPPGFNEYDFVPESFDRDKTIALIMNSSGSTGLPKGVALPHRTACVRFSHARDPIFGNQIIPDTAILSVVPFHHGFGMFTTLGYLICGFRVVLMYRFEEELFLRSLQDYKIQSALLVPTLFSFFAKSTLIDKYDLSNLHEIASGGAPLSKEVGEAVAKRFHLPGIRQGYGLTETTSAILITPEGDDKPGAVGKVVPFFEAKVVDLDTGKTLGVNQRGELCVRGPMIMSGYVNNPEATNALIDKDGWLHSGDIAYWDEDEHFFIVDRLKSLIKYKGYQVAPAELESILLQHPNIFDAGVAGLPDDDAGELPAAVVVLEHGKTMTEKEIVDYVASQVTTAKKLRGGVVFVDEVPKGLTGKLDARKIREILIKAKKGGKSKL
# Summary of the method: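 Purified P. pyralis luciferase at 10 nM in 50 mM Tris Acetate (final), luminescence read within 5 minutes of enzyme addition to compounds. Activity normalised to PTC124 versus DMSO; concentration-response curves classed by r2, magnitude and activity.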
# [7] = S16 Schwann cell viability assay (CellTiter-Glo assay) (AID 624031);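 further: native untransfected S16 rat Schwann cells; cellular ATP luminescence as a viability measure; series mostly up to about 58 µM; nearly all actives have a fitted effect of over 70% in size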
# Summary of the method: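 Parental S16 cells, 24 h compound, 37 °C. ATP-luminescence viability; DMSO = 0% activity, empty wells as reference; curves classified by fit quality and efficacy.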
# [8] = S16 Schwann cell PMP22 intronic element firefly luciferase assay (AID 624032); further: series mostly up to about 58 µM; nearly all actives have a fitted effect of over 30% in size
# Summary of the method: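 Rat S16 Schwann cells stably carrying firefly luciferase driven by a PMP22 intronic element, in 10% FBS, treated 24 h at 37 C. ONE-Glo luminescence normalized to PTC124 control and DMSO (0%); curves classed by r2, magnitude and activity.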
# [9] = molecular target: Glutaminase kidney isoform, mitochondrial (Homo sapiens) (UniProt O94925); assay: qHTS for Inhibitors of Glutaminase (GLS): LOPAC Validation (AID 624146);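 further: glutamate product detected by oxidase and peroxidase coupled Amplex red fluorescence gain; series mostly up to about 46 µM; nearly all actives have a fitted effect of over 60% in size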
# Sequence of Glutaminase kidney isoform, mitochondrial (Homo sapiens) (O94925 whole entry, looked up, canonical isoform): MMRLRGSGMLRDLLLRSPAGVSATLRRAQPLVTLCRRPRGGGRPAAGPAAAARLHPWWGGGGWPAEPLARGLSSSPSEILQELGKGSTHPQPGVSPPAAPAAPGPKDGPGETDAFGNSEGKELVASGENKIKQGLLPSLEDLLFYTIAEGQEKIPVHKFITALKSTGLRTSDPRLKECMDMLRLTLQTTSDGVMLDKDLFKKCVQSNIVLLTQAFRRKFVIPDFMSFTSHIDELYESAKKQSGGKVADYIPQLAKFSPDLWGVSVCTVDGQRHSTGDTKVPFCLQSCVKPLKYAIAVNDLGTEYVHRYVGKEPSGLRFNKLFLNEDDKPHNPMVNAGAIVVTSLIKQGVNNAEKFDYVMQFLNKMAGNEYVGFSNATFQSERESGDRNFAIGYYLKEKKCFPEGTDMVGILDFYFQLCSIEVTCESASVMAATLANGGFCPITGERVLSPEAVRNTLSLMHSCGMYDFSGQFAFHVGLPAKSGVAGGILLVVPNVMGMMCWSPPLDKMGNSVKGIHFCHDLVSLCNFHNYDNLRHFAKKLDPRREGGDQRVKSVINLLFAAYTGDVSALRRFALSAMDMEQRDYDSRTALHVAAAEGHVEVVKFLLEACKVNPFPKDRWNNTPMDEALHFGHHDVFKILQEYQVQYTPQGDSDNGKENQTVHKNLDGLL
# Summary of the method: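 Read-out is an Amplex red fluorescence increase coupled through glutamate oxidase and HRP, measured before and after 30 min room-temperature incubation. hKGA is in 45 mM KH2PO4 (pH 8.2) with 0.02% Tween-20; glutamine added as 1mM solution.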
# [10] = qHTS of Trypanosoma Brucei Inhibitors: LOPAC Validation (AID 624147)
# Summary of the method: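 Readout: single end-point luminescence (Kinase-Glo Plus, 10 min). Reaction conditions were TbPYK/substrate plus 130 uM ADP, 45 min at RT, pH 7.2 TEA buffer. No-enzyme wells served as controls, and data were normalized before concentration-response fitting.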
# [11] = molecular target: Glucagon-like peptide 1 receptor (Homo sapiens) (UniProt P43220); assay: qHTS of GLP-1 Receptor Agonists: LOPAC Validation (AID 624148);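 further: higher luminescence signal means agonism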
# Sequence of Glucagon-like peptide 1 receptor (Homo sapiens) (P43220 whole entry, looked up): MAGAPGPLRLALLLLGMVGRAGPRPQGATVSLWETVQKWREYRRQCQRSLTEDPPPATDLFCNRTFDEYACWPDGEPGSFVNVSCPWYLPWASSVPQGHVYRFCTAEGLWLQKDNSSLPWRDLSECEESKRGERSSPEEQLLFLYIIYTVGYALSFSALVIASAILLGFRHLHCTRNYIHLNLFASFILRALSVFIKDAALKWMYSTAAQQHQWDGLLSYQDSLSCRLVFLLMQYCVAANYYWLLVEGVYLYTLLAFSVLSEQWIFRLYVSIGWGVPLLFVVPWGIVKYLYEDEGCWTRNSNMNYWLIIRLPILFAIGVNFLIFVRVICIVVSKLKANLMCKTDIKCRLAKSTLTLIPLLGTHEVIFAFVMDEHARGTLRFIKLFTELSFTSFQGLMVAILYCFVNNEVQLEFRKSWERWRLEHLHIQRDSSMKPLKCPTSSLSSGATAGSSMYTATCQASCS
# Summary of the method: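 HEK293 cells stably co-expressing GLP-1R and a cAMP-responsive luciferase reporter, plated 12 hours before compound, then incubated 4-6 hr at 37 deg C. Luminescence read 12 min after detection reagent.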
# [12] = qHTS of Nrf2 Activators: LOPAC Validation (AID 624149)
# Summary of the method: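 Cells (AREc32_Fluc) are plated at 1000 per well in OPTI-MEM containing 5% FBS and left overnight. Compounds are pinned in and incubated 24 hr at 37 deg C, and firefly luciferase is detected with Steady-Glo.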
# [13] = HTS Assay for Allosteric Antagonists of the Human D2 Dopamine Receptor: Hit Validation in HTRF (AID 624455);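 further: stable D1 dopamine receptor cell line scored for blocking the D1 response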
# Summary of the method: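 Inhibition of the D1-mediated response is measured by HTRF in cells that stably express the D1 dopamine receptor. Compounds reaching this step are hits from calcium-flux antagonism testing at EC80 dopamine in inducible Hek293 Trex D2 cells.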
# [14] = S16 Schwann cell PMP22 intronic element beta-lactamase assay (AID 624044; calls by dose curve; further: nearly all actives have a fitted effect of over 15% in size)
# Summary of the method: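 Beta-lactamase reporter under a PMP22 intronic regulatory element in stable S16 rat Schwann cells; 24 h compound exposure. 460 nm blue signal normalized between DMSO (0%) and potassium clavulanate, with 535 nm FRET tracking viability; curves classed by r2 and response.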
compound,measurement,setting,value
NCCNCCNCCN,outcome,[1],inactive
same,max response,[2],-7.08%
same,max response,[3],10.1% (inactive)
same,activity change % (negative = inhibition),[4],-6.32% (inactive)
same,Potency,[5],inactive
same,Potency,[6],inactive
same,Potency,[7],inactive
same,Potency,[8],inactive
O=C1O[C@H]([C@@H](O)CO)C(O)=C1O,outcome,[1],inactive
same,max response,[2],-3.01%
same,max response,[3],1.04% (inactive)
same,activity change % (negative = inhibition),[4],4.68% (inactive) and -9.73% (inactive)
same,Potency,[5],inactive
same,Potency,[6],inactive
same,Potency,[7],inactive
same,Potency,[8],inactive
C[C@]12CC[C@@H]3c4ccc(O)cc4CC[C@H]3[C@@H]1CC[C@@H]2OC(=O)CCC1CCCC1,Potency,[5],inactive
Cc1cc2nc3c(=O)[nH]c(=O)nc-3n(C[C@H](O)[C@H](O)[C@H](O)CO)c2cc1C,activity change % (negative = inhibition),[4],-25% (inactive)
CN(C)CCOC(C)(c1ccccc1)c1ccccn1 (configuration not stated),outcome,[1],inactive
same,max response,[2],3.38%
same,max response,[3],-25.1% (inactive)
same,activity change % (negative = inhibition),[4],-6.28% (inactive)
same,Potency,[5],inactive
same,Potency,[9],inactive
same,outcome,[10],inactive
same,outcome,[11],inactive
same,outcome,[12],inactive
same,outcome,[13],inactive
CCCCCCCCCCCCOS(=O)(=O)O,outcome,[1],inactive
same,max response,[2],-7.08% [middle of 4 runs]
same,max response,[3],6.26% (inactive) [middle of 4 runs]
same,activity change % (negative = inhibition),[4],-2.2% (inactive)
same,Potency,[5],inactive
same,Potency,[7],inactive
same,Potency,[8],inactive
same,Potency,[14],inactive
COc1ccc2cc1Oc1cc3c(cc1OC)CC[N+](C)(C)[C@H]3Cc1ccc(cc1)Oc1c(OC)c(OC)cc3c1[C@@H](C2)[N+](C)(C)CC3,Potency,[5],inactive
NCCNCCNCCNCCN,outcome,[1],inactive
same,max response,[2],-6.87%
same,max response,[3],-26.1% (inactive)
same,activity change % (negative = inhibition),[4],-25.9% (inactive) and -19% (inactive)
same,Potency,[5],inactive
same,Potency,[6],inactive
same,Potency,[7],inactive
same,Potency,[8],inactive
C[C@]12CC[C@@H]3c4ccc(O)cc4CC[C@H]3[C@@H]1CCC2=O,outcome,[1],inactive
same,max response,[2],4.88%
same,max response,[3],-13% (inactive)
same,activity change % (negative = inhibition),[4],17.6% (inactive)
same,Potency,[5],inactive
same,Potency,[9],inactive
same,outcome,[10],inactive
same,outcome,[11],inactive
same,outcome,[12],inactive
same,outcome,[13],inactive
CCOC(=O)c1ccc(O)cc1,outcome,[1],inactive
same,max response,[2],-7.61%
same,max response,[3],4.29% (inactive)
same,activity change % (negative = inhibition),[4],-5.55% (inactive)
same,Potency,[5],inactive
same,Potency,[6],inactive
same,Potency,[7],inactive
same,Potency,[8],inactive
same,Potency,[14],inactive
CCCCOC(=O)c1ccc(O)cc1,outcome,[1],inactive
same,max response,[2],-11.5% and -9.16%
same,max response,[3],-15.2% (inactive) and -3.16% (inactive)
same,activity change % (negative = inhibition),[4],-4.41% (inactive) and 2.19% (inactive)
same,Potency,[5],inactive
same,Potency,[7],inactive
same,Potency,[8],inactive
same,Potency,[14],inactive
